Reference: PubChem BioAssay (NCATS)
Where “and” joins values, the source holds several entries; their conditions need not be identical. Equal values may be shown once. Records with an inconclusive call do not appear. Calls of active or inactive are those of the source. Unless noted, the call rests on the fitted dose curve; in most records, active means well fitted cell-killing curve with a large enough effect; inconclusive means small, poorly fitted or top-dose-only effect, or effect the other way; inactive means flat fitted curve, though single readings scatter.

experiment: qHTS assay for cell viability of HEK293 cells (AID 743288); conditions: ATP luminescence (CellTiter-Glo), 18 h; max response: stronger effect = lower value; further: on the % scale 0 is the no-effect control and ±100 the full control effect; nearly all actives have a fitted effect of over 50% in size
Method in brief: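 Environmental chemicals tested in qHTS format against parental HEK293 cells; 18 h treatment, 37 C; read-out ATP luminescence (CellTiter-Glo), 30 min RT development.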

| SMILES | max response |
| --- | --- |
| CCCCCC[C@H]1C(=O)O[C@H](C)[C@H](NC(=O)c2cccc(NC=O)c2O)C(=O)O[C@@H](C)[C@@H]1OC(=O)CC(C)C | -27.4% (inactive) |
| CCCCCCCCCCCCCCCC[N+](C)(C)C | -5.85% (inactive) |
| CCCCCCCCc1ccc(O)cc1 | -15.8% (inactive) and -26% (inactive) |
| CN(C)[C@@H]1C(=O)C(C(N)=O)=C(O)[C@@]2(O)C(=O)C3=C(O)c4c(O)cccc4[C@@](C)(O)[C@H]3[C@H](O)[C@@H]12 | -3.99% (inactive) and -10.9% (inactive) and -2.39% (inactive) |
| CN(C)NC(=O)CCC(=O)O | 1.56% (inactive) and -3.81% (inactive) |
| CC(C)(O)C(=O)Nc1ccc([N+](=O)[O-])c(C(F)(F)F)c1 | -8.24% (inactive) |

experiment: qHTS assay for cell viability of the p53RE-bla HCT-116 cell line (AID 743292); conditions: p53RE-bla HCT-116 viability, ATP luminescence, 16 h; series mostly up to 95 µM; further: on the % scale 0 is the no-effect control and ±100 the full control effect; nearly all actives have a fitted effect of over 55% in size
Method in brief: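 After plating at 4,000 cells per well and a 5 h rest at 37 C, HCT-116 cells carrying p53RE-bla received test chemicals in DMSO. Sixteen hours later at 37 C, CellTiter-Glo was added and luminescence recorded following 30 min at room temperature.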

| SMILES | Potency |
| --- | --- |
| CCCCCCCCCCCCCCCC[N+](C)(C)C | inactive |
| CCCCCCCCc1ccc(O)cc1 | inactive |
| CN(C)[C@@H]1C(=O)C(C(N)=O)=C(O)[C@@]2(O)C(=O)C3=C(O)c4c(O)cccc4[C@@](C)(O)[C@H]3[C@H](O)[C@@H]12 | inactive |
| CN(C)NC(=O)CCC(=O)O | inactive |
| CC(C)(O)C(=O)Nc1ccc([N+](=O)[O-])c(C(F)(F)F)c1 | inactive |

experiment: qHTS profiling of the MIPE4 collection as inhibitors of Plasmodium falciparum (3D7) proliferation (AID 743344; call rule not given here;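 further: scaled between DMSO vehicle wells and 0.29 µM artemisinin as full inhibition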); conditions: P. falciparum 3D7 in erythrocytes, SYBR Green DNA fluorescence, 72 h; at 28.5 µM (top of the series)
Method in brief: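 Erythrocytes infected with P. falciparum (0.3% parasitemia, 2.5% hematocrit) incubated with compounds 72 h at 37 C, 5% CO2. Lysis with saponin/Triton buffer containing SYBR Green I, overnight at room temperature in the dark; DNA fluorescence (485/535 nm) normalised to 0.29 uM artemisinin and DMSO.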

| SMILES | parasite growth, % of DMSO control [%] |
| --- | --- |
| Cc1c(C(=O)c2cccc3ccccc23)c2cccc3c2n1[C@H](CN1CCOCC1)CO3 | 15.4 |
| CCCCCC[C@H]1C(=O)O[C@H](C)[C@H](NC(=O)c2cccc(NC=O)c2O)C(=O)O[C@@H](C)[C@@H]1OC(=O)CC(C)C | 12 |
| O=C(N[C@H]1CN2CCC1CC2)c1ccc(Cl)cc1 | 89.4 |
| CC[C@@H](C(N)=O)N1CCCC1=O | 69.9 |
| CC[C@@]1(O)C(=O)OCc2c1cc1n(c2=O)Cc2cc3ccccc3nc2-1 | 15.1 |
| CN(C)[C@@H]1C(=O)C(C(N)=O)=C(O)[C@@]2(O)C(=O)C3=C(O)c4c(O)cccc4[C@@](C)(O)[C@H]3[C@H](O)[C@@H]12 | 29.4 |
| CN(C)NC(=O)CCC(=O)O | 91.1 |
| COC(=O)[C@@H](N)CCCN=C(N)N[N+](=O)[O-] | 91.3 |
| CC1=NN=C(c2ccc(N)cc2)c2cc3c(cc2C1)OCO3 | 133 |
| CC(C)(O)C(=O)Nc1ccc([N+](=O)[O-])c(C(F)(F)F)c1 | 82.8 |
| c1ccc(CCCN2CCN(CCOC(c3ccccc3)c3ccccc3)CC2)cc1 | 9.93 |
| Oc1ccc2c3c1O[C@H]1c4[nH]c5c(c4C[C@@]4(O)[C@@H](C2)N(CC2CC2)CC[C@]314)C[C@@]1(O)[C@H]2Cc3ccc(O)c4c3[C@@]1(CCN2CC1CC1)[C@H]5O4 | 10.3 |
| NC1CC1c1ccccc1 (stereo not given) | 95.6 |
| COc1ccc2c(c[n+](C)c3c4cc5c(cc4ccc23)OCO5)c1OC | 71.2 |
